39 compounds from PubChem BioAssay (NCI) can be followed below.

Several values for one entry are separate records, joined by “and”; a condition that tells them apart may be missing. Identical values can stand only once. About 79,000 compounds went through this panel and 15% of them were active in at least one assay; those are over-represented in the sample as a whole. Activity calls are given as the source filed them. Cut-off read from the data, not from the text of the source: active = growth inhibition above about 70%; inactive = the rest.

A short description of one experiment: NCI Yeast Anticancer Drug Screen. Data for the rad50 strain (AID 155).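 Note: 0% = growth of vehicle-only cultures of the same strain.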 The settings on record: S. cerevisiae rad50 strain growth inhibition, stronger effect = higher value; at 50.0 µM unless noted. Put shortly:
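Genetically altered yeast (DNA repair pathway); compound treatment; growth inhibition vs vehicle ctrl.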
Regarding `CCCCCCCCN(CCCCCCCC)CC(O)c1cc(Cl)c(Cl)c(Cl)c1` (stereo not drawn), the growth inhibition is 24.1% (inactive).
The same measure, in the same setting: for `NC(=O)C1CC1` the value was -9.4% (inactive); for `O=C1OC(/C=C/c2ccccc2)=NC/1=C\c1ccc2c(c1)OCO2`, -4.95% (inactive); for `CCOc1ccc(C(=O)C[N+]2(CCc3ccccc3)CCOCC2)cc1`, -12.9% (inactive).
On the same count and under the same terms, for `c1ccc2c(c1)OC1OC2Oc2ccccc21` the value was -25.8% (inactive) and -10.4% (inactive); for `CC(C)=C(Nc1ccccc1)NC(C)C`, 47.4% (inactive); for `O=C1c2ccccc2NC(O)c2cccn21` (stereo not drawn), 0.3% (inactive).
On the same count and under the same terms, for `O=c1[nH]c2[nH]c(=S)[nH]c(=O)c2[nH]1` the value was 6.3% (inactive).
Regarding `Cc1ccc(NC(=O)C2CCCCC2)cc1`, the growth inhibition is 5.85% (inactive).
Still for that read-out and setting: for `N#CC1(OC2CCCCO2)Cc2ccccc2C1` (stereo not drawn) the value was 16.8% (inactive); for `CCCC1([N+](=O)[O-])c2ccccc2-c2ccc([N+](=O)[O-])cc21` (stereo not drawn), 20.4% (inactive).
As for `CC(=O)Nc1ccc2nc(SC(C)C)sc2c1`, the growth inhibition is 39.4% (inactive).
For `Nc1c(Br)cc(Br)cc1C(=O)O`, the growth inhibition is 23.9% (inactive).
On the same count and under the same terms, for `Cc1ccc(N2C(=O)CC(NC3CCCCC3)C2=O)cc1` (stereo not drawn) the value was -6.2% (inactive); for `CCCCN(CCCC)CC(=O)NC(=O)c1ccccc1`, -9.55% (inactive).
Regarding `Cc1ccc(C)c(NC(=O)Nc2ccccc2)c1`, the growth inhibition is 3.3% (inactive).
Same read-out and setting: for `N#Cc1ccccc1NC(=O)C(=O)c1c(O)c2ccccc2oc1=O` the value was -13.8% (inactive); for `CCOC(=O)/C=C/CCC(C)(C)COC(C)=O`, -10.1% (inactive); for `Nn1c(-c2cccc(Cl)c2)nc2ccccc2c1=O`, -18.6% (inactive).
Still for that read-out and setting: for `COc1ccc(OC(C)C(=O)O)c2c(=O)ccccc12` (stereo not drawn) the value was 13.9% (inactive); for `COc1ccc(-c2nc(Sc3c([N+](=O)[O-])ncn3C)n[nH]2)cc1`, -1.25% (inactive); for `N#CCN1CCc2ccccc2C1`, -8.45% (inactive).
The same measure, in the same setting: for `O=C1c2sc(-c3ccc(Cl)cc3)cc2-n2cccc21` the value was 9.3% (inactive); for `C=CCSC[C@H](NC(=O)COc1ccccc1)C(=O)NC(C(=O)OCc1ccc([N+](=O)[O-])cc1)=C(C)C`, 45.8% (inactive).
On to `O=C1CCCNC(=O)N1`, for which the growth inhibition was -11.2% (inactive).
The same measure, in the same setting: for `CC12C(=O)C(C(c3ccccc3)=C1c1ccccc1)C1C(=O)OC(=O)C12` (stereo not drawn) the value was -6.8% (inactive); for `CCCCCCCCCCCCCCCCCC(=O)N/N=C\c1c(O)ccc2ccccc12`, 21.4% (inactive).
The same measure, in the same setting: for `O=C(Cc1ccccc1)c1ccccc1C(=O)NCc1ccncc1` the value was 1.7% (inactive); for `CCCCC1(N=[N+]=[N-])C(=O)C2C=CC=C3c4ccccc4N(C1=O)C32` (stereo not drawn), -1.15% (inactive); for `NC(=S)N/N=C\c1cccc(O)c1O`, 2.9% (inactive).
Still for that read-out and setting: for `O=C(Cc1ccccc1)C(c1ccccc1)C(c1ccccc1)c1ccccc1` (stereo not drawn) the value was -12.8% (inactive).
As for `CN(C)CCC(C#N)c1ccccc1` (stereo not drawn), the growth inhibition is -18.6% (inactive).
On the same count and under the same terms, for `CC(C)c1cc(C(C)C)c(S(=O)(=O)N/N=C2\C=CCC(C)(C)C2)c(C(C)C)c1` the value was 41.1% (inactive); for `N.N.N.N.O=C([O-])O.O=C([O-])[O-].[Co+3]`, 2.15% (inactive).
Same read-out and setting: for `CN(N=O)C(=O)NCCn1cnc2c(=O)[nH]cnc21` the value was -6.55% (inactive).
Turning to `O=c1[nH]c(=O)n(C2CC(O)C(CO)O2)cc1C#Cc1c(F)c(F)c(F)c(F)c1F` (stereo not drawn), the growth inhibition was -17.2% (inactive).
On the same count and under the same terms, for `CC(C)(C)c1cc2c(O)c3cccc4c(=O)c5cccc6c5-c(c34)c2c(c1)c6=O` the value was 33.9% (inactive); for `O=C1c2cc([N+](=O)[O-])ccc2-c2ccc3c4ccc5c6c(ccc(c7ccc1c2c73)c64)C(=O)c1cc([N+](=O)[O-])ccc1-5`, 14% (inactive).
On the same count and under the same terms, for `Cc1ccccc1C(=O)NC(O)(C(F)(F)F)C(F)(F)F` the value was 2.4% (inactive).

Another experiment in a line: NCI Yeast Anticancer Drug Screen. Data for the mec2-1 strain (AID 157). Particulars: S. cerevisiae mec2-1 strain, stronger effect = higher value; at 50.0 µM unless noted. Put shortly:
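Vehicle-treated cultures served as reference for growth inhibition of compound-exposed mec2-1 yeast.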
Regarding `CCCCCCCCN(CCCCCCCC)CC(O)c1cc(Cl)c(Cl)c(Cl)c1` (stereo not drawn), the growth inhibition was 12.3% (inactive).
Take `NC(=O)C1CC1`: the growth inhibition is 2.25% (inactive).
The same measure, in the same setting: for `O=C1OC(/C=C/c2ccccc2)=NC/1=C\c1ccc2c(c1)OCO2` the value was 18.9% (inactive).
With `CCOc1ccc(C(=O)C[N+]2(CCc3ccccc3)CCOCC2)cc1`, the growth inhibition was 6.3% (inactive).
On the same count and under the same terms, for `c1ccc2c(c1)OC1OC2Oc2ccccc21` the value was -39.1% (inactive) and -3.85% (inactive).
Still for that read-out and setting: for `CC(C)=C(Nc1ccccc1)NC(C)C` the value was -19.1% (inactive); for `O=C1c2ccccc2NC(O)c2cccn21` (stereo not drawn), 0.2% (inactive); for `O=c1[nH]c2[nH]c(=S)[nH]c(=O)c2[nH]1`, 0.85% (inactive).
Still for that read-out and setting: for `Cc1ccc(NC(=O)C2CCCCC2)cc1` the value was 3.3% (inactive); for `N#CC1(OC2CCCCO2)Cc2ccccc2C1` (stereo not drawn), 2.45% (inactive); for `CCCC1([N+](=O)[O-])c2ccccc2-c2ccc([N+](=O)[O-])cc21` (stereo not drawn), 7.9% (inactive).
Consider `CC(=O)Nc1ccc2nc(SC(C)C)sc2c1`, for which the growth inhibition is 7.7% (inactive).
Take `Nc1c(Br)cc(Br)cc1C(=O)O`: the growth inhibition was -14.1% (inactive).
For the compound `Cc1ccc(N2C(=O)CC(NC3CCCCC3)C2=O)cc1` (stereo not drawn), the growth inhibition was -3% (inactive).
The same measure, in the same setting: for `CCCCN(CCCC)CC(=O)NC(=O)c1ccccc1` the value was -5.55% (inactive); for `Cc1ccc(C)c(NC(=O)Nc2ccccc2)c1`, 4.25% (inactive).
On to `N#Cc1ccccc1NC(=O)C(=O)c1c(O)c2ccccc2oc1=O`, for which the growth inhibition was -6.8% (inactive).
In the case of `CCOC(=O)/C=C/CCC(C)(C)COC(C)=O`, the growth inhibition is -1.4% (inactive).
For the compound `Nn1c(-c2cccc(Cl)c2)nc2ccccc2c1=O`, the growth inhibition was 5.45% (inactive).
For the compound `COc1ccc(OC(C)C(=O)O)c2c(=O)ccccc12` (stereo not drawn), the growth inhibition is 10.7% (inactive).
For `COc1ccc(-c2nc(Sc3c([N+](=O)[O-])ncn3C)n[nH]2)cc1`, the growth inhibition is 5.75% (inactive).
For `N#CCN1CCc2ccccc2C1`, the growth inhibition is -7.15% (inactive).
With `O=C1c2sc(-c3ccc(Cl)cc3)cc2-n2cccc21`, the growth inhibition was 15.4% (inactive).
Same read-out and setting: for `C=CCSC[C@H](NC(=O)COc1ccccc1)C(=O)NC(C(=O)OCc1ccc([N+](=O)[O-])cc1)=C(C)C` the value was 26.6% (inactive); for `O=C1CCCNC(=O)N1`, 20.1% (inactive).
On the same count and under the same terms, for `CC12C(=O)C(C(c3ccccc3)=C1c1ccccc1)C1C(=O)OC(=O)C12` (stereo not drawn) the value was 2.8% (inactive); for `CCCCCCCCCCCCCCCCCC(=O)N/N=C\c1c(O)ccc2ccccc12`, 11.7% (inactive); for `O=C(Cc1ccccc1)c1ccccc1C(=O)NCc1ccncc1`, 2.05% (inactive).
The same measure, in the same setting: for `CCCCC1(N=[N+]=[N-])C(=O)C2C=CC=C3c4ccccc4N(C1=O)C32` (stereo not drawn) the value was -11.2% (inactive).
As to `NC(=S)N/N=C\c1cccc(O)c1O`, the growth inhibition was 25.1% (inactive).
Still for that read-out and setting: for `O=C(Cc1ccccc1)C(c1ccccc1)C(c1ccccc1)c1ccccc1` (stereo not drawn) the value was -11.8% (inactive).
Same read-out and setting: for `CN(C)CCC(C#N)c1ccccc1` (stereo not drawn) the value was -15.6% (inactive); for `CC(C)c1cc(C(C)C)c(S(=O)(=O)N/N=C2\C=CCC(C)(C)C2)c(C(C)C)c1`, 5.05% (inactive).
Same read-out and setting: for `N.N.N.N.O=C([O-])O.O=C([O-])[O-].[Co+3]` the value was 3.4% (inactive).
`CN(N=O)C(=O)NCCn1cnc2c(=O)[nH]cnc21`: the growth inhibition was 14.4% (inactive).
Still for that read-out and setting: for `O=c1[nH]c(=O)n(C2CC(O)C(CO)O2)cc1C#Cc1c(F)c(F)c(F)c(F)c1F` (stereo not drawn) the value was -11.7% (inactive).
Same read-out and setting: for `CC(C)(C)c1cc2c(O)c3cccc4c(=O)c5cccc6c5-c(c34)c2c(c1)c6=O` the value was 15.1% (inactive); for `O=C1c2cc([N+](=O)[O-])ccc2-c2ccc3c4ccc5c6c(ccc(c7ccc1c2c73)c64)C(=O)c1cc([N+](=O)[O-])ccc1-5`, -10.6% (inactive).
As to `Cc1ccccc1C(=O)NC(O)(C(F)(F)F)C(F)(F)F`, the growth inhibition is 10.2% (inactive).
